Laboratory results taken from PMC11006913.
Substitutions are numbered along the chain they refer to.

Assays:
Assay in all cases: PBM; 200 nM protein, PBS
Conditions in all cases: dsDNA, one strand shown
HOXB4 [1] = biological target: HOXB4 (Homo sapiens, UniProt P17483 148-234)
VENTX [2] = biological target: T1, VENTX (Homo sapiens, UniProt O95231 78-163, R121Q)
T1 sequence: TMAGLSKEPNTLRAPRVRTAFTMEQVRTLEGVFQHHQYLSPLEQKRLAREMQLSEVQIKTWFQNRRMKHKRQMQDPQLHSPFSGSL

HOXA4 [3] = biological target: HOXA4 (Homo sapiens, UniProt Q00056 201-287, W262R)
VENTX [4] = biological target: T2, VENTX (Homo sapiens, UniProt O95231 78-163)
T2 sequence: T1 sequence with Q44R

PAX4 [5] = biological target: T3, PAX4 (Homo sapiens, UniProt O43316 9-242, R200K)
T3 sequence: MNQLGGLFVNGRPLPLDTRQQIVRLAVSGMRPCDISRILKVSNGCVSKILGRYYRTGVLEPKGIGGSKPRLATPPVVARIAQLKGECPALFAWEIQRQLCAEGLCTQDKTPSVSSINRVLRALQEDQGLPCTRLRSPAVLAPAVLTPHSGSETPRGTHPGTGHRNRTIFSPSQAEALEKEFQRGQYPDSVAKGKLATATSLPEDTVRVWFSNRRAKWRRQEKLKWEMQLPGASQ

VENTX [6] = biological target: T4, VENTX (Homo sapiens, UniProt O95231 78-163, Y115F)
T4 sequence: T1 sequence with Y38F, Q44R

PAX4 [7] = biological target: T5, PAX4 (Homo sapiens, UniProt O43316 9-242)
T5 sequence: T3 sequence with K192R

HOXA4 [8] = biological target: HOXA4 (Homo sapiens, UniProt Q00056 201-287, R217L)
HOXB4 [9] = biological target: HOXB4 (Homo sapiens, UniProt P17483 148-234, V174I)
PAX4 [10] = biological target: T6, PAX4 (Homo sapiens, UniProt O43316 9-242, R200Q)
T6 sequence: T3 sequence with K192Q

PAX4 [11] = biological target: T7, PAX4 (Homo sapiens, UniProt O43316 9-242, F177V)
T7 sequence: T3 sequence with F169V, K192R

HOXA4 [12] = biological target: HOXA4 (Homo sapiens, UniProt Q00056 201-287)
PAX4 [13] = biological target: T8, PAX4 (Homo sapiens, UniProt O43316 9-242, F177Y)
T8 sequence: T3 sequence with F169Y, K192R

PAX4 [14] = biological target: T9, PAX4 (Homo sapiens, UniProt O43316 9-242, R227W)
T9 sequence: T3 sequence with K192R, R219W

HOXA4 [15] = biological target: HOXA4 (Homo sapiens, UniProt Q00056 201-287, W262F)
HOXB9 [16] = biological target: HOXB9 (Homo sapiens, UniProt P17482 171-250, T197M)
HOXC9 [17] = biological target: HOXC9 (Homo sapiens, UniProt P31274 178-260, K195R)
HOXA7 [18] = biological target: HOXA7 (Homo sapiens, UniProt P31268 116-202)
HOXC10 [19] = biological target: HOXC10 (Homo sapiens, UniProt Q9NYD6 254-340)
HOXB6 [20] = biological target: HOXB6 (Homo sapiens, UniProt P17509 132-218, K202E)
HOXA2 [21] = biological target: HOXA2 (Homo sapiens, UniProt O43364 129-215, R185T)
HOXB9 [22] = biological target: HOXB9 (Homo sapiens, UniProt P17482 171-250)
HOXC9 [23] = biological target: HOXC9 (Homo sapiens, UniProt P31274 178-260)
HOXD13 [24] = biological target: HOXD13 (Homo sapiens, UniProt P35453 263-343, T313R)
HOXC9 [25] = biological target: HOXC9 (Homo sapiens, UniProt P31274 178-260, R193K)
HOXA2 [26] = biological target: HOXA2 (Homo sapiens, UniProt O43364 129-215, R185K)
HOXD13 [27] = biological target: HOXD13 (Homo sapiens, UniProt P35453 263-343)
HOXC10 [28] = biological target: HOXC10 (Homo sapiens, UniProt Q9NYD6 254-340, K271E)
VAX1 [29] = biological target: VAX1 (Homo sapiens, UniProt Q5SQQ9 86-172)
HOXD13 [30] = biological target: HOXD13 (Homo sapiens, UniProt P35453 263-343, T313A)
HOXB9 [31] = biological target: HOXB9 (Homo sapiens, UniProt P17482 171-250, R186Q)
HOXC9 [32] = biological target: HOXC9 (Homo sapiens, UniProt P31274 178-260, R222W)
VAX1 [33] = biological target: VAX1 (Homo sapiens, UniProt Q5SQQ9 86-172, T142I)
HOXA2 [34] = biological target: HOXA2 (Homo sapiens, UniProt O43364 129-215, Y150S)
HOXA7 [35] = biological target: HOXA7 (Homo sapiens, UniProt P31268 116-202, W177C)
HOXA2 [36] = biological target: HOXA2 (Homo sapiens, UniProt O43364 129-215)
VAX1 [37] = biological target: VAX1 (Homo sapiens, UniProt Q5SQQ9 86-172, K157R)
HOXB6 [38] = biological target: HOXB6 (Homo sapiens, UniProt P17509 132-218)
Sequence of HOXB6 (Homo sapiens, UniProt P17509 132-218) (P17509 132-218): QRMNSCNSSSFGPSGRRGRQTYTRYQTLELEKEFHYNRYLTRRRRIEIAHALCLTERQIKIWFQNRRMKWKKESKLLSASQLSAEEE

Sequence of HOXB4 (Homo sapiens, UniProt P17483 148-234) (P17483 148-234): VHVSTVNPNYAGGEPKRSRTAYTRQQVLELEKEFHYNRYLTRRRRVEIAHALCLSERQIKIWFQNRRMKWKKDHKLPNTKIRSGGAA
Sequence of HOXB4 (Homo sapiens, UniProt P17483 148-234, V174I) (P17483 148-234 V174I): as the sequence (P17483 148-234) above, with V27I counted along it
Sequence of HOXA4 (Homo sapiens, UniProt Q00056 201-287, W262F) (Q00056 201-287 W262F): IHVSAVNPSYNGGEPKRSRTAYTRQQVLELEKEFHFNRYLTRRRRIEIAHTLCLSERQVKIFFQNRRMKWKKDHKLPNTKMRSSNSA
Sequence of HOXA4 (Homo sapiens, UniProt Q00056 201-287) (Q00056 201-287): as the sequence (Q00056 201-287 W262F) above, with F62W counted along it
Sequence of HOXA4 (Homo sapiens, UniProt Q00056 201-287, R217L) (Q00056 201-287 R217L): as the sequence (Q00056 201-287 W262F) above, with R17L, F62W counted along it
Sequence of HOXA4 (Homo sapiens, UniProt Q00056 201-287, W262R) (Q00056 201-287 W262R): as the sequence (Q00056 201-287 W262F) above, with F62R counted along it
Sequence of HOXA2 (Homo sapiens, UniProt O43364 129-215) (O43364 129-215): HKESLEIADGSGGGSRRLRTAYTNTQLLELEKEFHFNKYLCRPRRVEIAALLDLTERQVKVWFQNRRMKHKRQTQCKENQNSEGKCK
Sequence of HOXB6 (Homo sapiens, UniProt P17509 132-218, K202E) (P17509 132-218 K202E): as the sequence (P17509 132-218) above, with K71E counted along it
Sequence of HOXA2 (Homo sapiens, UniProt O43364 129-215, Y150S) (O43364 129-215 Y150S): as the sequence (O43364 129-215) above, with Y22S counted along it
Sequence of VAX1 (Homo sapiens, UniProt Q5SQQ9 86-172, K157R) (Q5SQQ9 86-172 K157R): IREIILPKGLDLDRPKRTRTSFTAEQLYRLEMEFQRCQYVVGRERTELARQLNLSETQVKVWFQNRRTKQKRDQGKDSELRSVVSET
Sequence of HOXA2 (Homo sapiens, UniProt O43364 129-215, R185K) (O43364 129-215 R185K): as the sequence (O43364 129-215) above, with R57K counted along it
Sequence of HOXD13 (Homo sapiens, UniProt P35453 263-343) (P35453 263-343): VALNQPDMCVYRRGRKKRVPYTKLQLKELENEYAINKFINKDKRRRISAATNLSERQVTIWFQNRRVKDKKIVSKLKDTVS
Sequence of HOXA2 (Homo sapiens, UniProt O43364 129-215, R185T) (O43364 129-215 R185T): as the sequence (O43364 129-215) above, with R57T counted along it
Sequence of HOXC9 (Homo sapiens, UniProt P31274 178-260) (P31274 178-260): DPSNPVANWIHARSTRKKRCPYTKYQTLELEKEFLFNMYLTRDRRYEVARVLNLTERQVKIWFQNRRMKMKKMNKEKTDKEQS
Sequence of VAX1 (Homo sapiens, UniProt Q5SQQ9 86-172) (Q5SQQ9 86-172): as the sequence (Q5SQQ9 86-172 K157R) above, with R72K counted along it
Sequence of HOXC9 (Homo sapiens, UniProt P31274 178-260, R222W) (P31274 178-260 R222W): as the sequence (P31274 178-260) above, with R45W counted along it
Sequence of HOXB9 (Homo sapiens, UniProt P17482 171-250, R186Q) (P17482 171-250 R186Q): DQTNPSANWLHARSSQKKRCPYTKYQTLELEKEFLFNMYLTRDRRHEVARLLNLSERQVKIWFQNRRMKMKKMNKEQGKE
Sequence of VAX1 (Homo sapiens, UniProt Q5SQQ9 86-172, T142I) (Q5SQQ9 86-172 T142I): as the sequence (Q5SQQ9 86-172 K157R) above, with T57I, R72K counted along it
Sequence of HOXB9 (Homo sapiens, UniProt P17482 171-250, T197M) (P17482 171-250 T197M): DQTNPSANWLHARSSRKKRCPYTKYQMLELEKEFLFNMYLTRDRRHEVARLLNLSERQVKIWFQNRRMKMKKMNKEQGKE
Sequence of HOXD13 (Homo sapiens, UniProt P35453 263-343, T313A) (P35453 263-343 T313A): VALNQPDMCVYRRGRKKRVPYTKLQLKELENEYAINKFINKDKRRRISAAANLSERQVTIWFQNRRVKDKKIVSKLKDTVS
Sequence of HOXB9 (Homo sapiens, UniProt P17482 171-250) (P17482 171-250): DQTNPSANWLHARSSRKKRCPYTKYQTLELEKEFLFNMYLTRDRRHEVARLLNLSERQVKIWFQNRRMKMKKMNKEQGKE
Sequence of HOXD13 (Homo sapiens, UniProt P35453 263-343, T313R) (P35453 263-343 T313R): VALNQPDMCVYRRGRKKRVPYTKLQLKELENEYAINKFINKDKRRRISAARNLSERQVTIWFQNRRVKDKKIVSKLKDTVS
Sequence of HOXC10 (Homo sapiens, UniProt Q9NYD6 254-340, K271E) (Q9NYD6 254-340 K271E): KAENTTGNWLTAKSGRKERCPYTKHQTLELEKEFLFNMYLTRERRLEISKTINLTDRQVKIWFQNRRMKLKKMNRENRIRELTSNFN
Sequence of HOXC9 (Homo sapiens, UniProt P31274 178-260, K195R) (P31274 178-260 K195R): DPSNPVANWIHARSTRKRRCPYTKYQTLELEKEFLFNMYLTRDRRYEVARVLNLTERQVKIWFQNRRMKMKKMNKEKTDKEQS
Sequence of HOXA7 (Homo sapiens, UniProt P31268 116-202, W177C) (P31268 116-202 W177C): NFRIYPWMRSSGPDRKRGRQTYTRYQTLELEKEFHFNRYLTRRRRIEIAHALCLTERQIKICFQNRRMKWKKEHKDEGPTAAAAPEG
Sequence of HOXC10 (Homo sapiens, UniProt Q9NYD6 254-340) (Q9NYD6 254-340): as the sequence (Q9NYD6 254-340 K271E) above, with E18K counted along it
Sequence of HOXA7 (Homo sapiens, UniProt P31268 116-202) (P31268 116-202): as the sequence (P31268 116-202 W177C) above, with C62W counted along it
Sequence of HOXC9 (Homo sapiens, UniProt P31274 178-260, R193K) (P31274 178-260 R193K): as the sequence (P31274 178-260) above, with R16K counted along it

## ATTAATCG
HOXB4 [1]
  binding signal: 13 upbm affinity estimate (log intensity, higher = more binding, comparable within an allelic series)
VENTX [2]
  binding signal: 11.6 upbm affinity estimate (log intensity, higher = more binding, comparable within an allelic series)
HOXA4 [3]
  binding signal: 10.5 upbm affinity estimate (log intensity, higher = more binding, comparable within an allelic series)
VENTX [4]
  binding signal: 12.5 upbm affinity estimate (log intensity, higher = more binding, comparable within an allelic series)
PAX4 [5]
  binding signal: 11.6 upbm affinity estimate (log intensity, higher = more binding, comparable within an allelic series)
VENTX [6]
  binding signal: 11.4 upbm affinity estimate (log intensity, higher = more binding, comparable within an allelic series)
PAX4 [7]
  binding signal: 12.2 upbm affinity estimate (log intensity, higher = more binding, comparable within an allelic series)
HOXA4 [8]
  binding signal: 11.9 upbm affinity estimate (log intensity, higher = more binding, comparable within an allelic series)
HOXB4 [9]
  binding signal: 13.7 upbm affinity estimate (log intensity, higher = more binding, comparable within an allelic series)
PAX4 [10]
  binding signal: 12 upbm affinity estimate (log intensity, higher = more binding, comparable within an allelic series)
PAX4 [11]
  binding signal: 10.5 upbm affinity estimate (log intensity, higher = more binding, comparable within an allelic series)
HOXA4 [12]
  binding signal: 13.6 upbm affinity estimate (log intensity, higher = more binding, comparable within an allelic series)
PAX4 [13]
  binding signal: 11.1 upbm affinity estimate (log intensity, higher = more binding, comparable within an allelic series)
PAX4 [14]
  binding signal: 10.7 upbm affinity estimate (log intensity, higher = more binding, comparable within an allelic series)
HOXA4 [15]
  binding signal: 11.2 upbm affinity estimate (log intensity, higher = more binding, comparable within an allelic series)

## GCTCGTTA
HOXB4 [1]
  binding signal: 11.4 upbm affinity estimate (log intensity, higher = more binding, comparable within an allelic series)
VENTX [2]
  binding signal: 10.1 upbm affinity estimate (log intensity, higher = more binding, comparable within an allelic series)
HOXB4 [9]
  binding signal: 11.6 upbm affinity estimate (log intensity, higher = more binding, comparable within an allelic series)

## TCATTAAA
HOXB4 [1]
  binding signal: 13.1 upbm affinity estimate (log intensity, higher = more binding, comparable within an allelic series)
HOXB9 [16]
  binding signal: 10.2 upbm affinity estimate (log intensity, higher = more binding, comparable within an allelic series)
HOXA4 [3]
  binding signal: 10.8 upbm affinity estimate (log intensity, higher = more binding, comparable within an allelic series)
HOXC9 [17]
  binding signal: 13 upbm affinity estimate (log intensity, higher = more binding, comparable within an allelic series)
HOXA7 [18]
  binding signal: 11.6 upbm affinity estimate (log intensity, higher = more binding, comparable within an allelic series)
HOXC10 [19]
  binding signal: 12.6 upbm affinity estimate (log intensity, higher = more binding, comparable within an allelic series)
HOXB6 [20]
  binding signal: 10.1 upbm affinity estimate (log intensity, higher = more binding, comparable within an allelic series)
HOXA2 [21]
  binding signal: 12.5 upbm affinity estimate (log intensity, higher = more binding, comparable within an allelic series)
HOXA4 [8]
  binding signal: 12.5 upbm affinity estimate (log intensity, higher = more binding, comparable within an allelic series)
HOXB9 [22]
  binding signal: 12.2 upbm affinity estimate (log intensity, higher = more binding, comparable within an allelic series)
HOXB4 [9]
  binding signal: 13.8 upbm affinity estimate (log intensity, higher = more binding, comparable within an allelic series)
HOXC9 [23]
  binding signal: 12.9 upbm affinity estimate (log intensity, higher = more binding, comparable within an allelic series)
HOXD13 [24]
  binding signal: 10.8 upbm affinity estimate (log intensity, higher = more binding, comparable within an allelic series)
HOXC9 [25]
  binding signal: 12.9 upbm affinity estimate (log intensity, higher = more binding, comparable within an allelic series)
HOXA2 [26]
  binding signal: 13.1 upbm affinity estimate (log intensity, higher = more binding, comparable within an allelic series)
HOXD13 [27]
  binding signal: 11.9 upbm affinity estimate (log intensity, higher = more binding, comparable within an allelic series)
HOXA4 [12]
  binding signal: 13.9 upbm affinity estimate (log intensity, higher = more binding, comparable within an allelic series)
HOXC10 [28]
  binding signal: 12.4 upbm affinity estimate (log intensity, higher = more binding, comparable within an allelic series)
VAX1 [29]
  binding signal: 13 upbm affinity estimate (log intensity, higher = more binding, comparable within an allelic series)
HOXD13 [30]
  binding signal: 11.7 upbm affinity estimate (log intensity, higher = more binding, comparable within an allelic series)
HOXB9 [31]
  binding signal: 12 upbm affinity estimate (log intensity, higher = more binding, comparable within an allelic series)
HOXC9 [32]
  binding signal: 11.2 upbm affinity estimate (log intensity, higher = more binding, comparable within an allelic series)
VAX1 [33]
  binding signal: 13 upbm affinity estimate (log intensity, higher = more binding, comparable within an allelic series)
HOXA2 [34]
  binding signal: 10.9 upbm affinity estimate (log intensity, higher = more binding, comparable within an allelic series)
HOXA7 [35]
  binding signal: 9 upbm affinity estimate (log intensity, higher = more binding, comparable within an allelic series)
HOXA4 [15]
  binding signal: 11.9 upbm affinity estimate (log intensity, higher = more binding, comparable within an allelic series)
HOXA2 [36]
  binding signal: 12.3 upbm affinity estimate (log intensity, higher = more binding, comparable within an allelic series)
VAX1 [37]
  binding signal: 12.9 upbm affinity estimate (log intensity, higher = more binding, comparable within an allelic series)
HOXB6 [38]
  binding signal: 11.9 upbm affinity estimate (log intensity, higher = more binding, comparable within an allelic series)
